We go through 14 compounds from PubChem BioAssay (NCATS).

“And” between values parts separate entries of the source, which are not always exact repeats. Identical values can stand only once. Results filed as inconclusive are left out. Values without a mark were called inactive. The source made the active and inactive calls. Unless noted, the call rests on the fitted dose curve; in most records, active means well fitted curve in the direction sought with a large enough effect; inconclusive means small, poorly fitted or top-dose-only effect, or another doubt; inactive means no such curve, though single readings can be large; an effect the other way counts as inactive or inconclusive.

For experiment [1], the target named is Cellular tumor antigen p53 (Homo sapiens) (UniProt P04637). As to the kind of experiment: Primary qHTS for small molecule compounds that upregulate eGFP-tagged delta133p53alpha (in N-terminal) cells. (AID 2060322).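 Further: series mostly up to about 56 µM; 0% = DMSO vehicle and 100% = reference activator; nearly all actives have a fitted effect of over 75% in size.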 The conditions noted are these: NCI-H358 eGFP-delta133p53alpha fluorescence, 24 h; activation: hits give high values. Put shortly:
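NCI-H358 cells pre-induced 24 h with 10 ng/ml doxycycline to express N-terminal eGFP-delta133p53alpha, then dosed 24 h at 37C without doxycycline; fixed, Hoechst-stained, GFP intensity by laser scanning cytometry, normalized to DMSO (0%) and 57.5 uM 5-azacytidine (100%).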
In general terms: In qHTS, concentration-response curves come from the screen itself.

Experiment [2] shares this target. As to the kind of experiment: Primary qHTS for small molecule compounds that upregulate eGFP-tagged delta133p53alpha (in C-terminal) cells. (AID 2060324).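 Further: 0% = DMSO wells and 100% = 57.5 µM 5-azacytidine.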 A digest of the protocol: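 NCI-H358 cells pre-induced 24 h with 100 ng/ml doxycycline to express delta133p53alpha-eGFP, then dosed in doxycycline-free medium for 24 h at 37C. Fixed, Hoechst-stained; GFP intensity by laser scanning cytometry, normalized to DMSO wells.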

The target of experiment [3] is Aldehyde dehydrogenase, mitochondrial (Homo sapiens) (UniProt P05091). As to the kind of experiment: qHTS for Inhibitors of the Aldehyde Dehydrogenase Family (ALDH2) Validation screens (AID 2061302; active means well fitted inhibition curve with a large enough effect; title and protocol of this record describe different tests;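 further: plate controls were DMSO vehicle for no effect and maximal DPI positive control response for full effect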).
The target in experiment [4] is Retinaldehyde dehydrogenase 3 (Homo sapiens) (UniProt P47895). As to the kind of experiment: qHTS for Inhibitors of the Aldehyde Dehydrogenase Family (ALDH1A3) Validation screen (AID 2061312). Further: on the % scale 0 is the no-effect control and ±100 the full control effect; nearly all actives have a fitted effect of over 45% in size.
A short description of experiment [5]: BET inhibitor-based combinations targeting novel dependencies in MECOM-rearranged (r) AML: SET-2 cell line (AID 2202231).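 Further: plate controls were DMSO treated cells for no effect and wells without cells for full effect; nearly all actives have a fitted effect of over 35% in size.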 The conditions noted are these: SET-2 AML cells viability, CellTiter-Glo luminescence, 48 h; viability: hits give low values, series mostly up to about 46 µM. Put shortly: (§1)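 A 48 hr incubation preceded viability reading by CellTiter-Glo, with 15 min room-temperature development. Dose series had 11 points; normalization used DMSO and empty wells; AUC was computed and mean-centered per line as Z-AUC.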

The nature of experiment [6]: BET inhibitor-based combinations targeting novel dependencies in MECOM-rearranged (r) AML: OCI-AML3 cell line (AID 2202232). Further: nearly all actives have a fitted effect of over 35% in size. Further: potency means the concentration at half of the fitted maximal effect. To be noted: Potency: OCI-AML3 viability. A digest of the protocol: as §1
The nature of experiment [7]: BET inhibitor-based combinations targeting novel dependencies in MECOM-rearranged (r) AML: MV-4-11 cell line (AID 2202233). Further: nearly all actives have a fitted effect of over 45% in size. Further: potency means the concentration at half of the fitted maximal effect. A digest of the protocol:
(§2)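 Each compound is tested in an 11-point concentration series against 500 seeded cells/well for 48 hr. The luminescent viability signal is normalized to DMSO and blank wells, then reduced to AUC and a cell-line-centred Z-AUC.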

The nature of experiment [8]: BET inhibitor-based combinations targeting novel dependencies in MECOM-rearranged (r) AML: HNT-34 cell line (AID 2202234). Further: nearly all actives have a fitted effect of over 35% in size. Further: potency means the concentration at half of the fitted maximal effect. Put shortly:
as §2

Experiment [9] in a line: BET inhibitor-based combinations targeting novel dependencies in MECOM-rearranged (r) AML: UCSD-AML1 cell line (AID 2202235).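 Further: series mostly up to about 46 µM; plate controls were DMSO vehicle wells for no effect and blank wells for full effect; nearly all actives have a fitted effect of over 40% in size.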 Put shortly: as §2
Experiment [10] is described as follows: BET inhibitor-based combinations targeting novel dependencies in MECOM-rearranged (r) AML: AML-191 cell line (AID 2202236;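 further: plate controls were vehicle wells for no effect and wells without cells for full effect; nearly all actives have a fitted effect of over 35% in size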). A digest of the protocol:
as §1

The nature of experiment [11]: BET inhibitor-based combinations targeting novel dependencies in MECOM-rearranged (r) AML: AML-194 cell line (AID 2202237;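 further: plate controls were vehicle wells for no effect and wells without cells for full effect; nearly all actives have a fitted effect of over 40% in size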). A digest of the protocol: as §1
For experiment [12], the target named is Retinaldehyde dehydrogenase 3 (Homo sapiens) (UniProt P47895). As to the kind of experiment: qHTS for Inhibitors of the Aldehyde Dehydrogenase Family (ALDH1A3) Primary screen (AID 2061315).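 Further: plate controls were DMSO vehicle for no effect and reference inhibitor for full effect.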

Chain of Cellular tumor antigen p53 (Homo sapiens) (P04637 whole entry, looked up): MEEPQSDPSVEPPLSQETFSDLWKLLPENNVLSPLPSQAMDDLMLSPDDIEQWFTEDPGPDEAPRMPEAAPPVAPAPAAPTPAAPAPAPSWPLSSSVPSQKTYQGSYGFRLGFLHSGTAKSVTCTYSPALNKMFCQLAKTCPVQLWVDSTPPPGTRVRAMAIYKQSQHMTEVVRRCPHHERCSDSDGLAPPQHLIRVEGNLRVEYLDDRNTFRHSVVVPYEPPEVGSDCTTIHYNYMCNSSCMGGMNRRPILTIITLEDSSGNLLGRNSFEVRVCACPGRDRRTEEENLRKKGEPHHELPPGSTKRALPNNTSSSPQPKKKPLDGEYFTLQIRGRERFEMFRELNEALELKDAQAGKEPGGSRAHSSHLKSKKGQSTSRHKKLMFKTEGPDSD

By viability is commonly meant a read-out of living cells in per cent, often relative to untreated cells. With `O=C(O)C1CCCN(CCC=C(c2ccccc2)c2ccccc2)C1` (configuration not stated), the activation in experiment [1] is -10.3%. For the same compound, the Potency entry in [2], in [3], in experiment [4], in experiment [6], in experiment [7] and in [8] was “inactive” throughout. Further, the Potency result in experiment [9], in experiment [10] and in [11] was “inactive” each time. In addition, the viability in [5] was 117%.
Turning to `Nc1nc2c(ncn2COC(CO)CO)c(=O)[nH]1`, the activation in [1] is -11.7%. Moreover, the Potency entry in experiment [2], in experiment [3], in [4], in [6], in experiment [8] and in [9] was “inactive” each time. Also, the Potency entry in [10] and in experiment [11] was “inactive” throughout. The viability in experiment [5] was 113%.
As for `CC12CC3CC(C)(C1)CC(N)(C3)C2`, the activation in experiment [1] is -20.9% and 13.4% and -0.343%. Further, the Potency entry in experiment [2], in experiment [3], in [4], in experiment [6], in [7] and in experiment [8] was “inactive” each time. The Potency entry in [9], in [10] and in [11] was “inactive” each time. Moreover, the viability in [5] is 110%.
With `CCCCN(CCCC)CC(O)c1cc(Cl)cc2c1-c1ccc(Cl)cc1/C2=C/c1ccc(Cl)cc1` (configuration not stated), in experiment [1], the activation is 22.6% and -82.3%. The Potency entry in [2], in [3], in experiment [4], in [6], in experiment [7] and in experiment [8] was “inactive” each time. The Potency entry in experiment [9], in experiment [10] and in [11] was “inactive” in each case. In addition, the viability in experiment [5] is 104%.
Consider `CCOC(=O)C(C)Oc1cccc2c(=O)n(CC(=O)Nc3ccc4c(c3)OCCO4)ccc12` (configuration not stated), for which, in [1], the activation is -0.568% and 16.2%. The Potency result in experiment [2], in experiment [3], in [4], in [8], in experiment [10] and in experiment [11] was “inactive” throughout. In addition, the viability in experiment [5] was 114%. In addition, the Potency in experiment [6] was 3.72 µM (active); in experiment [7], 3.32 µM (active).
For the compound `CC(CCc1ccccc1)NCC(O)c1ccc(O)c(C(N)=O)c1` (configuration not stated), the activation in [1] was 11.5% and 18%. Moreover, the Potency entry in experiment [2], in experiment [3], in experiment [4] and in [12] was “inactive” throughout.
On to `CCCCNc1cc(C(=O)O)cc(S(N)(=O)=O)c1Oc1ccccc1`, for which the activation in experiment [1] is 1.67% and 7.38% and -16.3%. In addition, the Potency entry in experiment [2], in experiment [3], in experiment [4], in experiment [6], in [7] and in experiment [8] was “inactive” in each case. In addition, the Potency result in [9], in [10] and in experiment [11] was “inactive” throughout. Further, the viability in [5] was 115%.
Consider `CC(C)(C)NCC(O)c1ccc(O)c(CO)c1` (configuration not stated), for which the activation in [1] was -7.9% and 9.21% and -24.1%. Also, the Potency entry in [2], in [3], in experiment [4], in experiment [6], in [7] and in [8] was “inactive” each time. The Potency entry in experiment [9], in experiment [10] and in [11] was “inactive” in each case. Moreover, in [5], the viability is 115%.
With `Cc1cccc(-c2[nH]ncc2-c2ccc3ncccc3n2)n1`, the activation in experiment [1] was 39.6% and -70.9%. Moreover, the Potency result in [2], in experiment [3], in experiment [4], in experiment [6], in experiment [7] and in experiment [10] was “inactive” throughout. In experiment [11], the Potency entry was “inactive”. Also, the viability in [5] is 105%. Also, in [8], the Potency was 20.9 µM (active).
For `NC(=O)c1cccc(N)c1`, the activation in experiment [1] was 7.85%. Besides, the Potency result in experiment [2], in [3], in experiment [4], in experiment [6], in experiment [7] and in [8] was “inactive” in each case. Also, the Potency entry in [9], in experiment [10] and in [11] was “inactive” each time. Besides, in [5], the viability is 120%.
Take `Clc1ccc(C(c2ccccc2Cl)C(Cl)Cl)cc1` (configuration not stated): in experiment [1], the activation was 18.6% and -1.36% and 29.2%. Besides, the Potency result in [2], in [3], in experiment [4], in [6], in experiment [9] and in experiment [10] was “inactive” each time. Further, the Potency entry in experiment [11] is “inactive”. Also, the viability in experiment [5] is 70.3%.
For the compound `CN(CCOc1ccc(NS(C)(=O)=O)cc1)CCc1ccc(NS(C)(=O)=O)cc1`, the activation in experiment [1] was -5.08% and 6.34% and 4.63%. In addition, the Potency result in experiment [2], in experiment [3], in [4], in experiment [6], in experiment [7] and in experiment [8] was “inactive” throughout. In addition, the Potency entry in experiment [9], in [10] and in [11] was “inactive” each time. Also, the viability in experiment [5] is 110%.
For `NC(=O)c1ncn([C@@H]2O[C@H](CO)[C@@H](O)[C@H]2O)c1O`, in experiment [1], the activation was -26.8% and 40.7%. Further, the Potency entry in [2], in experiment [3], in [4], in [6], in experiment [8] and in experiment [9] was “inactive” each time. The Potency result in experiment [10] and in [11] was “inactive” each time. The viability in experiment [5] was 109% and 121%.
As for `Oc1ccc(C2CNCCc3c2cc(O)c(O)c3Cl)cc1` (configuration not stated), the activation in experiment [1] is -18.2% and -20.9% and -11.7%. In addition, the Potency entry in experiment [2], in [3], in experiment [8] and in experiment [9] was “inactive” throughout. Further, in [5], the viability was 108%.
